A selection: hits, their analogues and other compounds. The true share with any hit is near 10%.
HP1b binding inh – blocks HP1-beta chromodomain binding to methylated histone tails; Potency, µM (series often up to 114 µM), without a hit: top-dose activity change, negative = inhibition, hits mostly inhibitors; P83916; AID 540317; actives 0.56% (n = 390,000); AlphaScreen HP1-beta / biotin-H3K9me3 peptide binding; note: potency is the fitted concentration of half-maximal effect; nearly all actives have a fitted effect of over 70% in size
Target sequence (P83916 whole entry, looked up): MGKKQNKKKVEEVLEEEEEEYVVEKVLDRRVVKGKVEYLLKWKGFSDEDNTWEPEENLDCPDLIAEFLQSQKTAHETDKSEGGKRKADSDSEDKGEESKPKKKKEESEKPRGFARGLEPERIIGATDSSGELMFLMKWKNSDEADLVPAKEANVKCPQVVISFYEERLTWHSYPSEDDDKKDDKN
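AlphaScreen: HP1-beta (50 nM) preformed 30 min with biotin-H3(1-18)K9me3 peptide (50 nM) in PBS pH 7.4, 0.01% Tween-20. Compound added for 30 min at RT, then streptavidin donor/nickel chelate acceptor beads (10 ug/mL) for 30 min.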
Six1-Eya2 inh – blocks human Six1 binding to Eya2 | actives 0.56% (n = 360,000) | activity change, % (test concentration not listed) | Q15475+O00167 | AID 651725 | AlphaScreen GST-Six1/His-Eya2 binding, biochemical; hits give low values; in the data active = activity change below about -65%; inconclusive = mostly about -30% to -63%; note: % is set by controls: 0 for no effect and ±100 for the full control effect
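AlphaScreen with GST-Six1 and His-Eya2 (5X mix: 250 nM and 500 nM), glutathione donor and nickel acceptor beads; buffer 50 mM Tris pH 8.0, 300 mM NaCl, 1 mM TCEP; 1 h at 37 C in the dark.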
CtBP-E1A inh – CtBP/E1A binding inhibition; AlphaScreen GST-E1A/His-CtBP binding, 1536-well; hits give low values; activity change, % (no concentration beside the values); actives 0.49% (n = 340,000); in the data active = activity change below about -65%; inconclusive = mostly about -30% to -63%; note: % is set by controls: 0 for no effect and ±100 for the full control effect
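AlphaScreen with 125 nM GST-E1A and 125 nM His-CtBP (5X stocks) in Tris pH 8.0, 300 mM NaCl, BSA, Tween 20, TCEP. Compounds preincubated 2 h at 37 deg C, then glutathione donor/nickel acceptor beads added for 1 h at 37 deg C in dark.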
BAZ2B inh – blocks human BAZ2B. AID 504333. AlphaScreen BAZ2B-H3K14Ac peptide displacement. Potency, µM (titrated, usually from 114 µM), without a hit: top-dose activity change, negative = inhibition, actives largely listed as inhibitors. actives 4.4% (n = 360,000); note: potency is the fitted concentration of half-maximal effect; % is set by controls: 0 for no effect and ±100 for the full control effect; nearly all actives have a fitted effect of over 60% in size
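BAZ2B 50 nM plus b-H3(5-23)K14Ac 50 nM, PBS pH 7.4/0.01% Tween-20, 30 min RT; compound added (max 110 uM), 30 min RT; streptavidin donor/Ni-chelate acceptor beads 10 ug/mL final, 20 min dark; AlphaScreen read.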
JMJD2A Tudor inh – JMJD2A Tudor domain (human) inhibition; O75164; AlphaScreen JMJD2A-Tudor / H3K4me3 peptide binding; Potency, µM (top dose mostly 114 µM), inactives show at the highest dose activity change, negative = inhibition, actives largely listed as inhibitors; actives 4.4% (n = 390,000); AID 504339; note: potency is the fitted concentration of half-maximal effect; % is set by controls: 0 for no effect and ±100 for the full control effect; nearly all actives have a fitted effect of over 50% in size
G9a inh – G9a (human) methyltransferase inhibition; Potency, µM (titrated, usually from 102 µM), for inactives: at the highest dose activity, negative = inhibition, most hits filed as inhibitors; AID 504332; G9a H3K9 monomethylation, AlphaScreen, 2 h; actives 8.8% (n = 350,000); note: potency is the fitted concentration of half-maximal effect; % is set by controls: 0 for no effect and ±100 for the full control effect; nearly all actives have a fitted effect of over 75% in size
Target sequence (Q96KQ7 913-1193 limits assumed): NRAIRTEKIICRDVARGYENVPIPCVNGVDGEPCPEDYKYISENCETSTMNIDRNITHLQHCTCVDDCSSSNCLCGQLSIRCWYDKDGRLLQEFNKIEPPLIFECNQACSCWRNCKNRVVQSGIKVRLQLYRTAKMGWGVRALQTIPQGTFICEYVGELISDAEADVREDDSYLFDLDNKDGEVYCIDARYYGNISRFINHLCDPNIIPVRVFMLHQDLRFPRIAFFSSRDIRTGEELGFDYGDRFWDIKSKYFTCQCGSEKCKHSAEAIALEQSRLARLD
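Chemiluminescent proximity detection of H3K9 monomethylation, read after 10 min bead incubation in the dark. Reaction: 20 nM G9a, 500 nM biotin-H3K9 peptide, 20 uM SAM cofactor, 2 h, room temperature, following 15 min enzyme-compound preincubation.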
* marks the source's active call; other numbers are inactive results; ? = inconclusive; · = no result shown; [ ] = remark or other dose. Unless noted, calls come from the whole dose curve; as a rule, active = well fitted inhibition curve with a large enough effect; inconclusive = small, poorly fitted or top-dose-only effect; inactive = no such curve, though single readings can be large or run the other way.

SMILES	HP1b binding inh	Six1-Eya2 inh	CtBP-E1A inh	BAZ2B inh	JMJD2A Tudor inh	G9a inh
O=C(CCN1CCCCC1)c1ccc2c(c1)OCO2	31%	1	5	-24%[57.1 µM]	0%	7.9µM*
COc1cccc(NC(=O)c2sc(-n3nc(C)c(Cc4ccccc4Cl)c3C)nc2C)c1	58%	·	·	-14%	-14%	2%[59 µM]
COc1cc(OC)cc(C(=O)NC2CCSC2=O)c1 (stereo not given)	17%	-2	-8	·	-20%	20%[59 µM]
O=[N+]([O-])c1ccccc1-c1ccc(C(=S)N2CCN(c3ccccc3)CC2)o1	?	-13	·	8.9µM*	22µM*	·
CCOc1cc(N2CCOCC2)c(OCC)cc1NC(=O)c1cccc(N(C)C)c1	?	-23	-3	40µM*	?	45µM*
Cc1nc(SCC(=O)N2CCN(C(=O)c3ccco3)CC2)c2c(C)c(C)sc2n1	-9%	2	3	8%	-24%	12%[59 µM]
CC(=O)c1c(N2CCCC2)[nH]c(-c2ccccc2)nc1=S	4%	-6	-3	?	-22%	?
COc1ccc(-c2[nH]ncc2-c2ccc3c(c2)OCCO3)c(O)c1	2%	-10	-6	?	?	-4%[59 µM]
COc1cccc(S(=O)(=O)Nc2ccc3sc(C)nc3c2)c1	26%	-1	-4	-8%	79µM*	22µM*
c1ccc(CSc2ncccn2)cc1	19%	10	0	10%	9%	25µM*
CC(C)CC(=O)N1CCN(Cc2ccc(Cl)cc2)CC1	?	2	7	?	10µM*	·
CCOC(=O)C1=C(C)NC(SC)=C(C#N)C1CC(C)C (stereo not given)	47%	4	10	19%	10%	-7%[12.7 µM]
CCOC(=O)c1c(C)[nH]c(C)c1S(=O)(=O)N1CCCC(C(=O)N2CCN(c3cc(C)ccc3C)CC2)C1 (stereo not given)	-21%	·	·	45µM*	?	-33%[59 µM]
O=c1c2c(nc3c(-c4ccc(Cl)cc4)c[nH]n13)CCC2	?	-12	·	-1%	-5%[11.4 µM]	56µM*
COc1cc(Cl)c(C)cc1NC(=O)c1cc(S(=O)(=O)N2CCCC2)ccc1F	13%	·	·	3%	-10%	5%[59 µM]
COCCN(C(=O)c1ccc(-c2ccc([N+](=O)[O-])cc2)o1)c1c(N)n(CC(C)C)c(=O)[nH]c1=O	23%	-5	2	-1%	-15%	45µM*
O=c1cc(-c2ccccc2)n2c(SCc3cccc([N+](=O)[O-])c3)nnc2[nH]1	45%	·	·	4%	-2%	?
COc1ccc(CCNC(=O)CN2C(=O)c3ccccc3S2(=O)=O)cc1OC	26%	4	6	1%	-6%	-2%[59 µM]
Cc1cc(C)c2nc(NNC(=O)c3cc(-c4cccs4)nc4ccccc34)sc2c1	36%	-9	0	?	?	32µM*
CCN(CC)c1ccc(N2C(=O)CSC2=S)cc1	?	-11	-17	-4%	50µM*	5%
Cc1ccc(NC2=NCC(=O)N2CCc2ccccc2)cc1C	62%	-1	5	-4%	-17%	-36%[12.7 µM]
CCNc1nc(NCC)n2c(SCC(=O)Nc3ccc(Br)cc3F)nnc2n1	?	-18	-4	?	?	7.1µM*
Cc1ccc(CN(CC(=O)NC2CCCC2)C(=O)CSc2nnc(COc3ccccc3)o2)cc1	?	6	0	47%	-27%	32µM*
Cc1ccc(-c2nc(C)c(CCNC(=O)C(=O)Nc3ccc(C)c(Cl)c3)s2)cc1	28%[57 µM]	·	·	-21%	-2%	1%[59 µM]
COc1ccc2ccccc2c1/C=N\n1c(C)cc(C)c(C(N)=O)c1=O	8%	-2	9	?	-25%	-3%[0.501 µM]
SMILES	HP1b binding inh	Six1-Eya2 inh	CtBP-E1A inh	BAZ2B inh	JMJD2A Tudor inh	G9a inh
CC(=O)c1cccc(NC2c3ccccc3C(=O)N2Cc2ccc3c(c2)OCO3)c1 (stereo not given)	25%	-2	-8	-2%	-17%	?
O=C(NC1CC1)c1ccc(Cn2c(SCc3cccc(F)c3)nc3cccnc32)cc1	26%	·	·	-21%	-1%	3%[59 µM]
O=C(/C=C/c1ccccc1O)c1ccccc1	-14%[57 µM]	10	13	·	-15%	·
Cc1cccn2c(=O)c3cc(C(N)=S)c(=N)n(CCCN4CCOCC4)c3nc12	26%	-25	-27	-33%	-31%	45µM*
CCNC(=O)CCSc1nc(C)cc(C)n1	10%	18	-9	0%	?	3.5µM*
COc1ccccc1CN1CCNC(=O)C1CC(=O)N(C)Cc1nc(C)cs1 (stereo not given)	44%	-1	-2	-5%	-8%	50µM*
O=C(CCN1CCc2ccccc2CC1)c1ccc2c(c1)OCCO2	-11%	-2	-3	-2%	?	2.2µM*
O=[N+]([O-])c1ccc(NC(=S)NCCc2ccc(Cl)cc2)cc1	-22%	-27	5	?	?	-36%[59 µM]
Cn1nc(-c2cccnc2)nc2c(=O)n(C)c(=O)nc1-2	15%[57 µM]	·	·	·	-1%[57.1 µM]	·
CC(C)(C)c1ccc(C(=O)Oc2ccc3c(c2)OCC3=O)cc1	35%	-2	-1	6%	5%	50µM*
COc1ccc(-c2nc(-n3c(C)c(C(C)=O)c(C(C)=O)c3C)sc2C)cc1	23%	-1	23	?	?	?
COC(=O)[C@H](C)NC(=O)NCCC1=CCCCC1	7%	1	0	-12%	71µM*	8%
Oc1oc(C=Nc2ccc(F)cc2F)c2ccccc12	48%	-5	·	?	-19%	5µM*
COCCN(C(=O)CSc1nnc(-c2ccc(C)cc2)n1N)c1c(N)n(Cc2ccccc2)c(=O)[nH]c1=O	19%	19	-3	-10%	-14%	·
CCOc1ccc(-c2nnc(SCC(=O)Nc3cc(C)ccc3OC)o2)cc1	55%	·	·	-1%	-13%	?
Cc1ccc(C(c2nnnn2Cc2ccccc2)N2CCN(Cc3ccncc3)CC2)cc1 (stereo not given)	30%	·	·	·	-35%	·
CC[C@H]1OC(=O)[C@H](C)C(=O)[C@H](C)[C@@H](OC2O[C@H](C)C[C@H](N(C)C)[C@@H]2O)[C@@](C)(OC)C[C@@H](C)C(=O)[C@@H](C)C2N(CCCCn3cnc(-c4cccnc4)c3)C(=O)O[C@@]21C (stereo not given in full)	·	·	·	·	·	-45%[12.7 µM]
COc1ccccc1NS(=O)(=O)c1cccc(C(=O)N/N=C/c2ccccc2OCC(=O)O)c1	13%	-5	-10	-33%	-13%	?
NC1=NC(=Nc2cccc(S(N)(=O)=O)c2)c2ccccc21	43%	-3	·	-2%	-13%	-1%
CCCCNC(=O)CC(C(=O)N1CCc2ccccc21)n1ccnc1 (stereo not given)	32%	0	-2	3%	-12%	14%[12.7 µM]

High-throughput results: PubChem BioAssay, National Center for Advancing Translational Sciences (NCATS)
